Source: PubChem BioAssay
A selection: hits, their analogues and other compounds. The true share with any hit is near 6.5%.
HCMV inh: blocks human cytomegalovirus replication; AID 1259415; HFF cells, HCMV-luciferase reporter, 72 h; active compounds read low; activity change, negative = inhibition, % at 57.5 µM; 410,000 compounds, 4.5% hits; in the data active = activity change below about -60%; inconclusive = no clear call, values can overlap the other calls; inactive = above about -39%
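HFF cells seeded 16 h at 37C, treated with compounds, infected with luciferase-reporter HCMV at MOI 1 PFU/cell; luciferase read at 72 h post infection, normalized to buffer-only and Salinomycin controls.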
Vaccinia mCherry: inhibitors of vaccinia virus infection (mCherry reporter signal). Vaccinia virus mCherry reporter infection, fluorescence. AID 720579. Potency, µM (top dose mostly 36.5 µM), usual class: inhibitors. 310,000 compounds, 0.63% hits; calls by dose curve; tested in A549 cells; note: nearly all actives have a fitted effect of over 35% in size
MARV entry inh: blocks Marburg virus binding to or entry into cells. Marburg virus pseudotyped entry inhibition, cell reporter. Potency, µM (highest dose often 37.8 µM), actives largely listed as inhibitors. 300,000 compounds, 1.8% hits. AID 540276; calls by dose curve; tested in HEK293 cells
Lassa entry inh: Lassa virus entry inhibition. 300,000 compounds, 1.2% hits. Potency, µM (top dose mostly 37.9 µM), actives largely listed as inhibitors. Lassa virus pseudotype entry inhibition, cell reporter; calls by dose curve; tested in HEK293 cells; note: nearly all actives have a fitted effect of over 50% in size
Vaccinia Venus: vaccinia inhibition (Venus reporter); Vaccinia virus Venus reporter expression, fluorescence; 330,000 compounds, 0.46% hits; Potency, µM (doses to about 36.5 µM), actives largely listed as inhibitors; calls by dose curve; tested in A549 cells; note: nearly all actives have a fitted effect of over 30% in size
FMDV antiviral: foot and mouth disease virus antiviral activity; AID 1159524; FMDV antiviral cell-based qHTS; Potency, µM (highest dose often 57.9 µM), hits mostly inhibitors; 410,000 compounds, 1.2% hits; calls by dose curve; tested in HEK293T cells; note: read-out not given here; nearly all actives have a fitted effect of over 45% in size
A number is an active result; i = inactive; ? = inconclusive; nt = no result shown; [ ] = another dose, or the depositor's remark.

SMILES	HCMV inh	Vaccinia mCherry	MARV entry inh	Lassa entry inh	Vaccinia Venus	FMDV antiviral
COc1ccc(NC(=O)Cn2c(=O)ccc3cc(S(=O)(=O)N4CCCC4)ccc32)cc1Cl	i	i	nt	i	i	i
Cc1ccc(-c2nc3ccc(C)cn3c2Cc2ccccn2)cc1	i	i	nt	nt	i	i
Cc1ccc(NC(=O)C2CCN(S(=O)(=O)c3ccc4c(c3)NC(=O)C(C)S4)CC2)c(Cl)c1 (stereo not drawn)	i	nt	nt	nt	nt	18µM
CC(=O)c1ccc(NC(=O)CCc2c(C)nn(-c3ccc4nnc(C)n4n3)c2C)cc1	i	i	nt	i	i	i
Fc1ccc(Nc2c3c(nc4ccccc24)CCC3)cc1	-63.9	i	?	?	i	i
CC(=O)c1cccc(NC(=O)c2ccc3c(=O)n4c(nc3c2)CCCCC4)c1	?	i	i	i	i	i
COc1ccc(-n2c(-c3ccc(Br)cc3)c[n+]3c2CCC3)cc1	-92	i	?	?	i	?
Cc1cc(C)c(NC(=O)Cn2c(=O)n(Cc3ccc(C(=O)NCc4ccco4)cc3)c(=O)c3sccc32)c(C)c1	-76	i[7.34 µM]	i	?	i[7.34 µM]	i
CC(C)n1cc(CN2CCCC(C(=O)Nc3cccc(-c4cc5ccccc5[nH]4)c3)C2)cn1 (stereo not drawn)	i	11µM	?	7.1µM	?	?
CCOc1ccc(N(CC)C(=O)c2cc3c(s2)-c2ccccc2OC3)cc1	i	i	i	nt	i	?
Cc1cc(N2CCN(C)CC2)nc2ccc(NC(=O)c3ccc(Br)o3)cc12	i	nt	i	i	nt	i
Cc1ccc2nc(-c3ccc(NC(=O)Cc4cccs4)cc3)[nH]c2c1	i	?	i	?	12.6µM	nt
COc1ccc(Br)cc1C(=O)Nc1cccc(-c2nnc(-c3ccco3)o2)c1	?	i	21µM	i	i	nt
Cc1ccc(C(NC(=O)C(C)C)c2cc([N+](=O)[O-])c3cccnc3c2O)cc1 (stereo not drawn)	i	i	?	i	?	i
CCc1ccc(S(=O)(=O)c2cn(C)c3ccc(C)cc3c2=O)cc1	i	i	i	i	i	i
COCCCn1c(=O)c2sccc2n2c(CCCC(=O)Nc3cccc(C(F)(F)F)c3)nnc12	?	i	nt	i	i	i
O=C1c2[nH]nc(-c3ccccc3O)c2C(c2cccc(OCc3ccccc3)c2)N1CCCO (stereo not drawn)	i	i	?	?	i	i
CCOC(=O)c1c(NC(=S)NCc2ccccc2)sc2c1CCN(C(=O)OCC)C2	i	i	i	i	i	i
COc1ccc([C@H]2NC(=O)C[C@H]2C(=O)N2CCOCC2)cc1	i	nt	nt	nt	nt	nt
Cc1cccc(CCNC(=O)CCc2c(C)nc3c(c(C)nn3-c3ccccc3)c2C)c1	i	i	?	i	i	?
CCN(CC)CCCN(C(=O)c1ccco1)c1nc(-c2ccc(C)cc2)cs1	?	?	8.9µM	?	i	i
O=C(Nc1cc2c3c(c1)C1CCCC1CN3CC1CCCC21)c1ccccc1 (stereo not drawn)	-68.8	nt	i	i	nt	i
CCCCCN1C(=O)c2ccccc2[C@@]2(C(=O)OCC)Cc3cc(Cl)ccc3[C@@H]12	?	?	nt	nt	i	?
Cc1cccc(OCCN2C(=O)C(=O)c3cc(C)ccc32)c1	-88.9	?	?	?	i	i
COc1cc(CNCCc2ccccc2)cc(Cl)c1OCc1ccccc1	i	10µM	?	?	?	?
SMILES	HCMV inh	Vaccinia mCherry	MARV entry inh	Lassa entry inh	Vaccinia Venus	FMDV antiviral
CSc1nc2nc3c(cc2c(=O)n1-c1ccccc1C)CCCC3	-91	i	?	?	i	?
CCOC(=O)Cn1nc(C)c(NC(=O)COc2ccc(Cl)cc2C)c1C	i	i	i	i	i	?
O=C(O)c1ccccc1C(=O)N1CCN(c2cccc(Cl)c2)CC1	i	i	i	i	i	i
CCNC(=O)CN(c1ccc(Cl)cc1)S(=O)(=O)c1ccccc1	i	nt	1.16µM	?	nt	i
Cc1ccccc1C(=O)Nc1cc2c(cc1N1CCOCC1)n(C)c(=O)n2C	i	i	i	i	i	i
O=C(CNc1cccc2ccccc12)N/N=C/c1ccc[nH]1	-68.0	?	?	?	?	i
O=S1(=O)CCOC[C@H](Cc2ccccc2)N1Cc1cccc(F)c1	i	i	nt	nt	i	i
CC(C)CCNC(=O)Cn1cc(S(=O)(=O)Cc2ccc(F)cc2)c2ccccc21	i	i	nt	i	i	i
O=C(Nc1cc2ccccc2oc1=O)c1ccccc1	i	i	1.3µM	2.5µM	i	i
COc1cccc(CN2CCC3(CCC(CNC(=O)c4cc(C)nn4C)O3)CC2)c1OC (stereo not drawn)	nt	i	nt	nt	i	i
